Source: PubChem BioAssay AID1159580 (chemical genetic matrix, 2015)
Where “and” joins values, the source holds several entries; their conditions need not be identical. Equal entries are not always repeated. The whole screen tested about 5,500 compounds, of which about 2,000 (36%) were called active. Another 18% or so got no clear call; they are omitted. Cut-off read from the data, not from the text of the source: active = normalized growth mostly below about 0.91 (no sharp cut-off); inconclusive = no clear call, values can overlap the other calls; inactive = mostly above about 0.92. The list shows a part of the results.

Test: chemical genetic growth profiling, strain panel (AID 1159580);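 note: tested at 20 µM; growth read once vehicle control cultures reached saturation at 30 °C; 1 = growth at the plate median or of vehicle wells; lower values mean less growth of the strain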
Conditions: S. cerevisiae deletion strains, growth OD

Measured: normalized growth

Oc1cc(O)c2c(c1)O[C@H](c1cc(O)c(O)c(O)c1)[C@H](O)C2
active: locus YDR159W, strain sac3, stronger effect = lower value 1.18 [resistant]
inactive: locus YAL021C, strain ccr4, stronger effect = lower value 0.992 | locus YAL026C, strain drs2, stronger effect = lower value 1.02 | locus YAL030W, strain snc1, stronger effect = lower value 1.01 | locus YBL061C, strain skt5, stronger effect = lower value 1.02 | locus YBR009C, strain hhf1, stronger effect = lower value 1.02 | locus YBR021W, strain FUR4, stronger effect = lower value 1.03 | locus YBR023C, strain chs3, stronger effect = lower value 1.02 | locus YBR171W, strain sec66, stronger effect = lower value 1.03 | locus YBR229C, strain ROT2, stronger effect = lower value 0.996 | locus YBR231C, strain swc5, stronger effect = lower value 1 | locus YBR279W, strain paf1, stronger effect = lower value 1.01 | locus YCL011C, strain gbp2, stronger effect = lower value 1.02 | locus YCL016C, strain dcc1, stronger effect = lower value 1.02 | locus YCL029C, strain bik1, stronger effect = lower value 0.986 | locus YCL061C, strain MRC1, stronger effect = lower value 1.02 | locus YCL069W, strain vba3, stronger effect = lower value 1.02 | locus YCR088W, strain abp1, stronger effect = lower value 1.02 | locus YDL005C, strain med2, stronger effect = lower value 1.03 | locus YDL035C, strain GPR1, stronger effect = lower value 1.03 | locus YDL040C, strain nat1, stronger effect = lower value 1.01 | locus YDL074C, strain BRE1, stronger effect = lower value 0.981 | locus YDL101C, strain DUN1, stronger effect = lower value 0.985 | locus YDL185W, strain tfp1, stronger effect = lower value 0.983 | locus YDL192W, strain arf1, stronger effect = lower value 0.982 | locus YDR001C, strain nth1, stronger effect = lower value 1.02 | locus YDR069C, strain doa4, stronger effect = lower value 0.993 | locus YDR101C, strain arx1, stronger effect = lower value 0.985 | locus YDR137W, strain rgp1, stronger effect = lower value 1.06 | locus YDR150W, strain NUM1, stronger effect = lower value 0.995 | locus YDR162C, strain NBP2, stronger effect = lower value 1.02 | locus YDR195W, strain ref2 1.05 | locus YDR297W, strain sur2, stronger effect = lower value 1.02 | locus YDR318W, strain mcm21, stronger effect = lower value 0.999 | locus YDR334W, strain swr1, stronger effect = lower value 1.02 | locus YDR335W, strain msn5, stronger effect = lower value 1.01 | locus YDR388W, stronger effect = lower value 0.988 | locus YDR392W, strain spt3, stronger effect = lower value 1.02 | locus YDR502C, strain sam2, stronger effect = lower value 1.02 | locus YEL003W, strain gim4, stronger effect = lower value 1.02 | locus YEL037C, strain rad23, stronger effect = lower value 1.01 | locus YEL061C, strain CIN8 (second series), stronger effect = lower value 1.03 | locus YEL061C, strain CIN8, stronger effect = lower value 0.999 | locus YER015W, strain faa2, stronger effect = lower value 0.999 | locus YER016W, strain bim1, stronger effect = lower value 1.02 | locus YER110C, stronger effect = lower value 0.984 | locus YER111C, strain swi4, stronger effect = lower value 1.01 | locus YER155C, strain BEM2 (second series), stronger effect = lower value 1.01 | locus YER155C, strain BEM2, stronger effect = lower value 1.01 | locus YER167W, strain BCK2, stronger effect = lower value 1.02 | locus YFR010W, strain ubp6, stronger effect = lower value 1.02 | locus YGL078C, strain dbp3, stronger effect = lower value 0.993 | locus YGL086W, strain mad1, stronger effect = lower value 0.993 | locus YGL167C, strain pmr1, stronger effect = lower value 1.01 | locus YGL173C, strain kem1, stronger effect = lower value 1.02 | locus YGL227W, strain vid30, stronger effect = lower value 1.02 | locus YGL240W, strain doc1, stronger effect = lower value 1.03 | locus YGL248W, strain PDE1, stronger effect = lower value 0.991 | locus YGL253W, strain hxk2, stronger effect = lower value 1.03 | locus YGR135W, strain pre9, stronger effect = lower value 0.99 | locus YGR252W, strain gcn5, stronger effect = lower value 1.02 | locus YHR013C, strain ard1, stronger effect = lower value 1.03 | locus YHR027C, strain rpn1, stronger effect = lower value 1.02 | locus YHR030C, strain SLT2, stronger effect = lower value 0.992 and 0.996 | locus YHR079C, strain IRE1 (second series), stronger effect = lower value 1.01 | locus YHR079C, strain IRE1, stronger effect = lower value 1.01 | locus YHR094C, strain hxt1, stronger effect = lower value 0.983 | locus YHR129C, strain ARP1, stronger effect = lower value 0.997 | locus YHR142W, strain chs7, stronger effect = lower value 1.04 | locus YHR200W, strain rpn10, stronger effect = lower value 0.994 | locus YIL066C, strain RNR3, stronger effect = lower value 1.01 | locus YIL073C, strain SPO22, stronger effect = lower value 1.01 | locus YIL125W, strain kgd1, stronger effect = lower value 0.997 | locus YIR030C, strain dcg1, stronger effect = lower value 1 | locus YJL092W, strain hpr5, stronger effect = lower value 1.02 | locus YJL095W, strain BCK1 (second series), stronger effect = lower value 1.02 | locus YJL095W, strain BCK1, stronger effect = lower value 0.947 and 1.01 | locus YJL115W, strain asf1, stronger effect = lower value 1.03 | locus YJL129C, strain trk1, stronger effect = lower value 1.08 | locus YJL134W, strain LCB3, stronger effect = lower value 0.992 | locus YJL154C, strain vps35, stronger effect = lower value 1.02 | locus YJL164C, strain tpk1, stronger effect = lower value 1.01 | locus YJL166W, strain qcr8, stronger effect = lower value 1.02 | locus YJL168C, strain set2, stronger effect = lower value 1 | locus YJL187C, strain SWE1 (second series), stronger effect = lower value 0.952 | locus YJL187C, strain SWE1, stronger effect = lower value 1.02
